The panel holds about 83,000 compounds, 20% with a hit somewhere; the sample as a whole holds those more often.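 Cell lines were cultured in 96-well plates, exposed to a single compound concentration, and assessed for percent growth 48 hours later.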 Unmarked numbers belong to inactive results. Active and inactive are the calls of the source. Rule for the calls: active = growth percent below 10; inactive = the rest.
Experiments:
Assay in all cases: NCI-60 one-dose screen, 48 h (100 = growth as untreated, 0 = no growth, -100 = all killed)
Settings in all cases: 10 µM unless noted
HCT-15 colon = test system: HCT-15 colon
HT29 colon = test system: HT29 colon
SNB-75 CNS = test system: SNB-75 CNS
SNB-19 CNS = test system: SNB-19 CNS
PC-3 prostate = test system: PC-3 prostate
SK-MEL-5 melanoma = test system: SK-MEL-5 melanoma
UACC-62 melanoma = test system: UACC-62 melanoma
LOX IMVI melanoma = test system: LOX IMVI melanoma
SK-MEL-28 melanoma = test system: SK-MEL-28 melanoma
SK-MEL-2 melanoma = test system: SK-MEL-2 melanoma
EKVX NSCLC = test system: EKVX NSCLC
SN12C renal = test system: SN12C renal
UO-31 renal = test system: UO-31 renal
TK-10 renal = test system: TK-10 renal
ACHN renal = test system: ACHN renal
CAKI-1 renal = test system: CAKI-1 renal
A498 renal = test system: A498 renal
CCRF-CEM leukemia = test system: CCRF-CEM leukemia
MOLT-4 leukemia = test system: MOLT-4 leukemia

Row | Structure (SMILES) | growth (HCT-15 colon) | growth (HT29 colon) | growth (SNB-75 CNS) | growth (SNB-19 CNS) | growth (PC-3 prostate) | growth (SK-MEL-5 melanoma) | growth (UACC-62 melanoma) | growth (LOX IMVI melanoma) | growth (SK-MEL-28 melanoma) | growth (SK-MEL-2 melanoma) | growth (EKVX NSCLC) | growth (SN12C renal) | growth (UO-31 renal) | growth (TK-10 renal) | growth (ACHN renal) | growth (CAKI-1 renal) | growth (A498 renal) | growth (CCRF-CEM leukemia) | growth (MOLT-4 leukemia)
1 | CSc1nc(NCCN2CCOCC2)c(C#N)c(-c2cccc([N+](=O)[O-])c2)n1 | 97.4% | 106% | 62.8% | 95.2% | 97.4% | 99.3% | 87.4% | 95.9% | 103% | 109% | 87.3% | 95.7% | 82.5% | 135% | 93.7% | 86.4% | 55.7% | 102% | 98%
2 | Cc1cc(N2CCOCC2)nc(NCc2cc(Nc3ccnc4cc(Cl)ccc34)ccc2F)n1 | -81.9% (active) | -28.5% (active) | -20.3% (active) | -22.9% (active) | -30% (active) | -98.3% (active) | -83.6% (active) | -68.4% (active) | -73.1% (active) | -61.6% (active) | 9.33% (active) | -72.7% (active) | -50.8% (active) | -14.7% (active) | -12.9% (active) | 3.58% (active) | -57.8% (active) | -10.4% (active) | -30.3% (active)
3 | COc1cc2nc(N3CCCC3)nc(Nc3ccccc3)c2cc1OC | -42.6% (active) | -71% (active) | 99.5% | 49.9% | 29.4% | -97.8% (active) | -76.1% (active) | -92.6% (active) | -91.3% (active) | -52.5% (active) | 28.3% | -53.5% (active) | -53.5% (active) | – | -11.2% (active) | -19% (active) | 40.6% | – | -24.7% (active)
4 | Cc1oc(-c2ccc(Cl)cc2Cl)cc1C(=O)Nc1nccs1 | 85.6% | 86.6% | 84.4% | 98.8% | 96.6% | 97.1% | 91.7% | 79.1% | 105% | 102% | 70.7% | 78.3% | 82% | 103% | 62.5% | 78.1% | 102% | 89% | 94%
5 | CN(C)S(=O)(=O)c1ccc(S(=O)(=O)Nc2cccc(Cl)c2N2CCCCC2)cc1 | 79.9% | 91.8% | 64.2% | 84.9% | 60.3% | 80.7% | 57.8% | 67.4% | 59.9% | 73.8% | 68.2% | 83% | 72.7% | – | 75.3% | 31.6% | 103% | 75% | 68.9%
6 | N#Cc1c(-c2ccc(Cl)cc2)nc(NN=Cc2ccco2)nc1N1CCOCC1 | 80.3% | 87% | 10.3% | 80% | 68.3% | 80.9% | 58.2% | 78.7% | 65.9% | 82.3% | 46.5% | 82.1% | 27.1% | 68.8% | 76.7% | 62.8% | -19.9% (active) | 88.7% | 83%
7 | O=S(=O)(Nc1ccc(Br)c(Cl)c1)c1ccc(-c2cnc(C3CC3)o2)cc1 | 20.7% | -15.3% (active) | -5.71% (active) | 35% | 23.9% | 10.2% | 30.1% | 43.7% | 57.9% | 34.4% | 33.9% | 41.1% | 47.5% | 51.5% | 46.4% | 30.9% | -18.2% (active) | 19.3% | 27.6%
8 | COc1cccc(-c2nc3sccn3c2-c2ccnc(NCCCNS(=O)(=O)c3c(Cl)cccc3Cl)c2)c1 | 37.7% | 48.4% | 73% | 78.7% | 35.1% | 22.8% | 25.7% | 54.1% | 90.1% | 67.5% | 58.7% | 60.9% | 32.4% | – | 49.9% | 44.1% | 71.3% | 31.9% | 28.9%
9 | COC(=O)[C@]12CCC(C)(C)C[C@H]1[C@H]1C(=O)C[C@@H]3[C@@]4(C)c5c([nH]c6ccccc6c5=O)C(C)(C)[C@@H]4CC[C@@]3(C)[C@]1(C)CC2 | 46.5% | 45.4% | 65% | 75.3% | 36.6% | 12.4% | 54.5% | 58.3% | 68% | 75.5% | 52.4% | 70% | 67.2% | 84.7% | 53% | 50.7% | 69% | 59.5% | 43.5%
10 | COc1cc2nc(N3CCCC3)nc(NCC3CCCCC3)c2cc1OC | -70.9% (active) | -24.8% (active) | 93.4% | 82.9% | 25.1% | -97.7% (active) | 87% | -92.8% (active) | -86.4% (active) | -43.5% (active) | 40.2% | 59.6% | 42.5% | -34.7% (active) | 16.8% | 13.3% | -3.66% (active) | – | -16.3% (active)
11 | COc1cccc(-c2nc3sccn3c2-c2ccnc(NCCCNS(=O)(=O)c3cccc(Cl)c3)c2)c1 | 28.7% | 54.5% | 51.8% | 66.3% | 21.7% | -12.5% (active) | -7.03% (active) | 35.6% | 67.4% | 39.8% | 40.6% | 45.5% | 20.4% | 71.5% | 37.5% | 25.9% | 54.4% | 18.1% | 9.9% (active)
12 | COc1ccc(/C=C/C(=O)c2ccc(O)c(CN3CCN(c4cc5c(cc4F)c(=O)c(C(=O)O)cn5C4CC4)CC3)c2)cc1 | 19.1% | 11.1% | -5.37% (active) | 24% | 18.1% | -23% (active) | 27.2% | 12.8% | 57.9% | 34.5% | 57.3% | 7.55% (active) | 3.15% (active) | – | 25.5% | 32% | -0.877% (active) | 28.6% | 45.7%
13 | COc1ccc(Nc2nc(SC)nc(-c3cccc([N+](=O)[O-])c3)c2C#N)cc1 | 78.6% | 70.3% | 10.3% | 79% | 75.8% | 70.9% | 69.5% | 70.8% | 84.9% | 94.9% | 70.5% | 64.5% | 17.7% | 84% | 16.9% | 63% | 57.8% | 114% | 99.8%
14 | C[n+]1ccccc1/C=C/c1ccc2cccc(O)c2n1 | 106% | 101% | 86.8% | 97% | 94.7% | – | 105% | 104% | 95.7% | 103% | 32% | 91.8% | 57.9% | 109% | 102% | 57.3% | 63.9% | 103% | 95.2%
15 | CC1=C(O)C(=O)C(C(C#N)(C#N)C(C#N)C#N)C1 (stereo not drawn) | 98.9% | 111% | 81.5% | 108% | 106% | – | 97.6% | 96.5% | 114% | 83.9% | 95.3% | 100% | 94.3% | 105% | 106% | – | 97.1% | 112% | 100%
16 | O=c1cc(CSc2nnc(SCc3cc(=O)oc4c3ccc3ccccc34)o2)c2ccc3ccccc3c2o1 | 104% | 97% | 93% | 107% | 89.9% | – | 99.6% | 88.7% | 109% | 87.8% | 94.7% | – | 81.2% | 98.8% | 102% | 97.4% | 98.9% | 105% | 98%

Reference: PubChem BioAssay (NCI)
